From PubChem
An excerpt weighted towards active compounds, which were near 3.6% of everything screened.
HSP90 inh – HSP90 inhibitors, primary screen, cell lysate, luminescence; inhibition, % at 5.6 µM; AID 1789, 2009; Rabbit reticulocyte lysate, luciferase refolding luminescence, 3 h; 290,000 compounds, 0.91% hits; Heat shock protein HSP 90 (rabbit reticulocyte lysate; luciferase refolding);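 active = inhibition above the screen-wide mean plus 3 SD, computed separately per campaign, cut at about 16% in these data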;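 also: 0% = DMSO wells and 100% = 60 µM geldanamycin wells; inhibitors lower the luminescence because luciferase stays unfolded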
Mdm2 MdmX PPI – inhibitors of human Mdm2-MdmX association, primary screen, cell-based, luminescence, split luciferase, SaOS-2, uHTS | 330,000 compounds, 3% hits | inhibition, % at 8 µM | SaOS-2 split-luciferase Mdm2/MdmX complementation | Protein Mdm4 (Homo sapiens) + E3 ubiquitin-protein ligase Mdm2 (Homo sapiens), …;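 active = inhibition of at least 50% at 8 µM in the primary screen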
Target sequence (O15151 whole entry, looked up): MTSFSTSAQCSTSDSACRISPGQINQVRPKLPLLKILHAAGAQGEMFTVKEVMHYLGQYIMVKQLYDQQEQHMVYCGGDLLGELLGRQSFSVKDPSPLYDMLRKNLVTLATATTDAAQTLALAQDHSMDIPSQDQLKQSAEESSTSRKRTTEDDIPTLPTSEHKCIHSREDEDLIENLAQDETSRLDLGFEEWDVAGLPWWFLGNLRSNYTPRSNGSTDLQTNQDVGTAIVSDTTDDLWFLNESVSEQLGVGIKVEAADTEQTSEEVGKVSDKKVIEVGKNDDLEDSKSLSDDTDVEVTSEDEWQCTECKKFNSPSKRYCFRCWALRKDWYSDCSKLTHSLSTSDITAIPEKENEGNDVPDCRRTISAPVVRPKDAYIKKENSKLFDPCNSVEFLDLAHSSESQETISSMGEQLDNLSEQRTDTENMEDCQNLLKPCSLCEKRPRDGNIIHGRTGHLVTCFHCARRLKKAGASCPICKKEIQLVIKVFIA
Target sequence (Q00987 whole entry, looked up): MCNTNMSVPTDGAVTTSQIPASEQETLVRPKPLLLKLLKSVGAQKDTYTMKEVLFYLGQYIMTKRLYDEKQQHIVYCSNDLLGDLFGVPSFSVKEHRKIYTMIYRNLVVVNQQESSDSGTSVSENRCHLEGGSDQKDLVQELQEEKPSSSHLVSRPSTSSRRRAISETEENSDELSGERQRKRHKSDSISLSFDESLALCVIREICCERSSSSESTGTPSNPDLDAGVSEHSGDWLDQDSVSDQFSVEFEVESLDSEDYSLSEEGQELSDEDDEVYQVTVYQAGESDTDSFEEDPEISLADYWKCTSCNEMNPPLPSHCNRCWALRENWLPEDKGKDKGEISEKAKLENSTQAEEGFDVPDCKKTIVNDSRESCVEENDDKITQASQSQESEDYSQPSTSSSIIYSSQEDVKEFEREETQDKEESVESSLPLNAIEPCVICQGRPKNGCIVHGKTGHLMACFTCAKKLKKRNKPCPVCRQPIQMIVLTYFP
CF NFkB inh – inhibitors of PAF-induced NF-kB signaling, primary screen, cell-based, GFP fluorescence, uHTS. inhibition, % at 5 µM. AID 588850, 2011. KKLEB NF-kB-GFP reporter, GFP fluorescence overnight. 360,000 compounds, 0.86% hits;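 active = at least 50% inhibition at 5 µM, scaled per plate between neutral and stimulator controls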;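 also: PAF is a Pseudomonas aeruginosa culture filtrate used as stimulus; plate controls were PAF-stimulated DMSO wells for no effect and unstimulated DMSO wells for full effect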
LGR2 inh – inhibitors of bursicon-induced LGR2 CRE-luciferase signal, primary screen, cell-based, HEK293, CRE-luciferase reporter, bursicon stimulation; Drosophila bursicon receptor LGR2 (rickets); bursicon-stimulated, 4 h; inhibition, % at 9.99 µM; 380,000 compounds, 0.35% hits;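 active = drop in luminescence signal, shown as inhibition above about 50% in the replicate tests, limit read from the data, passing the limit was not always enough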;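 also: agonist challenge used bursicon conditioned medium at about half maximal strength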
Peg3 promoter – Peg3 promoter-driven luciferase inhibitors, primary screen, cell-based, HeLa, luciferase luminescence | inhibition, % at 20 µM | HeLa PEG-Prom luciferase reporter, overnight | AID 588405, 2011 | 360,000 compounds, 1.7% hits;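 active = inhibition of at least 50% at 20 µM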
KKLEB tox – cytotoxicity in KKLEB CF airway cells, primary screen, cytotoxicity control for CF NF-kB inhibitor project, cell-based, uHTS, fluorescence assay plates | KKLEB CF airway cells viability, ATPlite luminescence, overnight; active compounds read low; cells stimulated with P. aeruginosa culture filtrate | activity change (cytotoxicity), % at 5 µM | 360,000 compounds, 0.36% hits;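 active = corrected activity change at or below -50% at 5 µM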
Mdm2-MdmX conf – Mdm2-MdmX complex disruptors, retested hits, confirmation, luminescence, single concentration | inhibition, % at 8 µM | Mdm2-MdmX binding, luminescent assay | 10,000 compounds, 55% hits | shares compounds with Mdm2 MdmX PPI; in the data active = inhibition above about 40%
FLuc counter – full-length luciferase signal inhibition, confirmation, counter-screen for Mdm2/MdmX interaction inhibitor project, cell-based, single concentration, SaOS-2; shares compounds with Mdm2 MdmX PPI; SaOS-2 full-length luciferase counterscreen, luminescence; inhibition, % at 8 µM; 6,200 compounds, 77% hits;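 active = mean inhibition at 8 µM reaching about 37%, which flags the compound as non-specific, limit read from the data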;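 also: p53-null SaOS-2 cells with luciferase driven by a doxycycline-inducible promoter; compound on cells about two nights before reading with doxycycline added after day one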
* marks the source's active call; other numbers are inactive results.

For COC1=CC(=O)c2ccccc2C1=O the results were Mdm2 MdmX PPI 51*, CF NFkB inh 91*, Peg3 promoter 24, KKLEB tox -29 and Mdm2-MdmX conf 11.
Cc1ccc(S(=O)(=O)/C(C#N)=C/c2c(Oc3ccc(Cl)cc3)nc3c(C)cccn3c2=O)cc1 was read as HSP90 inh 2, Mdm2 MdmX PPI 59* and Mdm2-MdmX conf 8.
`Cc1noc(C)c1S(=O)(=O)Nc1ccc2c(c1)C(=O)N([C@@H](C)CO)C[C@H](C)[C@@H](CN(C)Cc1ccc(Cl)c(Cl)c1)OCCCC[C@H](C)O2` gave LGR2 inh 24.
`CCC(=O)N1C[C@H]2[C@@H](c3ccccc31)[C@H](CO)N2Cc1cc(F)ccc1F` gave LGR2 inh -15.
`CCN1C(=O)c2cccc3c(NC(=O)c4ccccc4)ccc1c23` gave HSP90 inh 0, Mdm2 MdmX PPI 36, CF NFkB inh -48, Peg3 promoter -16 and KKLEB tox 1.
COc1cc(-c2nc3ccc4ccccc4c3c3c2CCC3)cc(OC)c1OC was read as HSP90 inh -3, Mdm2 MdmX PPI 62*, CF NFkB inh 3, Peg3 promoter -8, KKLEB tox 3, Mdm2-MdmX conf 57* and FLuc counter 57*.
For CO[C@@H]1CN(C)C(=O)c2cc(NC(=O)Nc3cccc(F)c3)ccc2OC[C@H](C)NC[C@H]1C the results were LGR2 inh 10.
Screening COc1ccc(NC(=O)N(C)C[C@@H]2Oc3ccc(NC(=O)Cc4cn(C)c5ccccc45)cc3CC(=O)N([C@H](C)CO)C[C@H]2C)cc1 returned LGR2 inh -9.
`COc1ccc(/C=N/Nc2nc(Nc3ccccc3)nc(N3CCCC3)n2)cc1[N+](=O)[O-]` gave HSP90 inh -1, Mdm2 MdmX PPI 97*, CF NFkB inh -19, LGR2 inh -13, Peg3 promoter 60*, KKLEB tox 7, Mdm2-MdmX conf 92* and FLuc counter 61*.
`CC(=O)c1ccc(N2CCN(C(=O)c3ccc4ccccc4n3)CC2)cc1` gave HSP90 inh 0, Mdm2 MdmX PPI -20, CF NFkB inh 11, LGR2 inh -26, Peg3 promoter -4 and KKLEB tox 2.
`O=C(Cc1ccc(Br)cc1)NC1CCCc2ccccc21` (stereo unspecified) gave HSP90 inh 0, Mdm2 MdmX PPI -3, CF NFkB inh 0, LGR2 inh 10, Peg3 promoter 18 and KKLEB tox -5.
For COc1ccc(C(=O)Cn2c(C(=O)/C=C/c3ccccc3)nc3ccccc32)cc1 the results were HSP90 inh 3, Mdm2 MdmX PPI 72*, CF NFkB inh -4, Peg3 promoter 35, KKLEB tox -14, Mdm2-MdmX conf 46* and FLuc counter 61*.
For CCN(CC)CCN1C(=O)/C(=C\c2ccc(Cl)c([N+](=O)[O-])c2)SC1=Nc1ccc(OC)cc1 the results were HSP90 inh 4, Mdm2 MdmX PPI 100*, CF NFkB inh 99*, LGR2 inh 19, Peg3 promoter 102*, KKLEB tox -82*, Mdm2-MdmX conf 98* and FLuc counter 0.
Screening COc1cc(-c2ccc3oc(-c4ccsc4)c(C#CC4(O)CCCCC4)c3c2)cc(OC)c1OC returned Mdm2 MdmX PPI 52*, CF NFkB inh 29, LGR2 inh -17, Peg3 promoter 21, KKLEB tox -16 and Mdm2-MdmX conf 9.
For Cc1cc(NC(=O)CCCN2C(=O)/C(=C/c3ccccc3Cl)SC2=S)no1 the results were HSP90 inh 4, Mdm2 MdmX PPI 68*, CF NFkB inh 29, LGR2 inh 10, Peg3 promoter -13, KKLEB tox -24, Mdm2-MdmX conf 43* and FLuc counter 58*.
O=C(C1CCC1)N1C[C@@H]2[C@H](c3ccccc31)[C@H](CO)N2C(=O)Nc1cccc(F)c1 was read as LGR2 inh -4.
Screening Cc1ccc(C)c(NC(=O)C(Sc2nc3ccccc3c(=O)n2CC(C)C)c2ccccc2)c1 (stereo unspecified) returned HSP90 inh -1, Mdm2 MdmX PPI 84*, CF NFkB inh 105*, LGR2 inh 17, Peg3 promoter 57*, KKLEB tox -93*, Mdm2-MdmX conf 63* and FLuc counter 83*.
Screening CN(C)c1ccc(C2CNC(c3ccc(Cl)c([N+](=O)[O-])c3)c3[nH]c4ccccc4c32)cc1 (stereo unspecified) returned HSP90 inh 8, Mdm2 MdmX PPI 54*, CF NFkB inh -8, LGR2 inh -1, Peg3 promoter 7, KKLEB tox -18, Mdm2-MdmX conf 29 and FLuc counter 62*.
`C[C@@H]1CCCCO[C@H](CN(C)C(=O)Nc2ccc3c(c2)OCO3)[C@@H](C)CN([C@H](C)CO)C(=O)c2cc(NS(C)(=O)=O)ccc2O1` gave LGR2 inh 7.
O=C(C[C@@H]1CC[C@H]2[C@@H](COC[C@@H](O)CN2Cc2ccccc2)O1)N[C@@H]1CCN(Cc2ccccc2)C1 was read as LGR2 inh 0.
Cc1nnsc1-c1onc(C)c1C(=O)Nc1cc(Cl)cc(Cl)c1 was read as HSP90 inh -2, Mdm2 MdmX PPI 76*, CF NFkB inh 42, LGR2 inh 26, Peg3 promoter 48, KKLEB tox 4 and Mdm2-MdmX conf 16.
For COc1ccccc1CNC(=O)C[C@H]1CC[C@@H](NC(=O)CC2CC2)[C@@H](CO)O1 the results were LGR2 inh 1.
CN(C)C(=O)c1ccc(-c2ccc3c(c2)[C@@H]2[C@@H](CCN2C(=O)c2ccccn2)[C@@H](CO)N3C)cc1 was read as LGR2 inh 16.
COc1cc2c(cc1Cl)/C(=C\CCN(C)C)c1ccccc1S2 was read as HSP90 inh 3, Mdm2 MdmX PPI 47, CF NFkB inh -6, LGR2 inh -21, Peg3 promoter 16 and KKLEB tox -25.
